Data reported in PubChem BioAssay.
“And” between values parts separate entries of the source, which are not always exact repeats. Equal entries are not always repeated. The source made the active and inactive calls. Unless noted, no rule for the calls is given here.

test system: not listed separately; experiment: Cy5 fluorescence interference with SSB-bound oligo, artefact control for HCV NS3 helicase inhibitor project, biochemical, NIH Clinical Collection, E. coli SSB (AID 743268); conditions: not given

**Q.** Which fluorescence ratio does the source give for `CNCCC(Oc1ccc(C(F)(F)F)cc1)c1ccccc1` (configuration not stated) here?
**A.** Its fluorescence ratio is 1.04 (inactive).

**Q.** Which fluorescence ratio does the source give for `COc1ccc(/C=C/C(=O)Nc2ccccc2C(=O)O)cc1OC` here?
**A.** The fluorescence ratio was 1.05 (inactive).

**Q.** With `COC(=O)[C@H](c1ccccc1Cl)N1CCc2sccc2C1` as the compound, how does the fluorescence ratio read?
**A.** Its fluorescence ratio is 1 (inactive).

**Q.** With `CC(C)NCC(O)COc1cccc2ccccc12` (configuration not stated) as the compound, how does the fluorescence ratio read?
**A.** Its fluorescence ratio is 1.01 (inactive).

**Q.** With `O=[N+]([O-])c1cccc2cn[nH]c12` as the compound, how does the fluorescence ratio read?
**A.** The fluorescence ratio was 0.99 (inactive).

**Q.** With `CS(=O)(=O)c1ccc(C2=C(c3ccccc3)C(=O)OC2)cc1` as the compound, how does the fluorescence ratio read?
**A.** Its fluorescence ratio is 1.03 (inactive).

**Q.** Which fluorescence ratio does the source give for `Cc1occc(=O)c1O` here?
**A.** Its fluorescence ratio is 1 (inactive).

**Q.** For `CN(C)c1nc(N(C)C)nc(N(C)C)n1`, which fluorescence ratio is on record?
**A.** The fluorescence ratio was 1.08 (inactive).

**Q.** Which fluorescence ratio does the source give for `COc1ccc(-c2cc(=O)c3c(OC)c(OC)c(OC)c(OC)c3o2)cc1OC` here?
**A.** The fluorescence ratio was 1.01 (inactive).

**Q.** For `C[N+]1(C)CCCC(OC(=O)C(O)(c2ccccc2)c2ccccc2)C1` (configuration not stated), which fluorescence ratio is on record?
**A.** Its fluorescence ratio is 1.02 (inactive).

**Q.** For `CC1=C(/C=C/C(C)=C/C=C/C(C)=C\C(=O)O)C(C)(C)CCC1`, which fluorescence ratio is on record?
**A.** Its fluorescence ratio is 1.01 (inactive).

**Q.** For `CCc1ccc(CCOc2ccc(CC3SC(=O)NC3=O)cc2)nc1` (configuration not stated), which fluorescence ratio is on record?
**A.** Its fluorescence ratio is 1.03 (inactive).

**Q.** Which fluorescence ratio does the source give for `CC(C(=O)O)c1ccc(-c2ccccc2)c(F)c1` (configuration not stated) here?
**A.** Its fluorescence ratio is 0.95 (inactive) and 0.99 (inactive).

**Q.** For `CC[C@H]1OC(=O)[C@H](C)[C@@H](O[C@H]2C[C@@](C)(OC)[C@@H](O)[C@H](C)O2)[C@H](C)[C@@H](O[C@@H]2O[C@H](C)C[C@H](N(C)C)[C@H]2O)[C@](C)(OC)C[C@@H](C)C(=O)[C@H](C)[C@@H](O)[C@]1(C)O`, which fluorescence ratio is on record?
**A.** Its fluorescence ratio is 1.06 (inactive).

**Q.** Which fluorescence ratio does the source give for `C[C@H]1COc2c(N3CCN(C)CC3)c(F)cc3c(=O)c(C(=O)O)cn1c23` here?
**A.** The fluorescence ratio was 1.03 (inactive).

**Q.** Which fluorescence ratio does the source give for `CC(C)NCC(O)COc1ccc(CC(N)=O)cc1` (configuration not stated) here?
**A.** Its fluorescence ratio is 1.03 (inactive).

**Q.** Which fluorescence ratio does the source give for `Cc1cccc(C)c1NC(=O)C1CCCCN1C` (configuration not stated) here?
**A.** The fluorescence ratio was 0.96 (inactive).

**Q.** For `CCCCC(=O)N(Cc1ccc(-c2ccccc2-c2nn[nH]n2)cc1)[C@H](C(=O)O)C(C)C`, which fluorescence ratio is on record?
**A.** The fluorescence ratio was 1.07 (inactive).

**Q.** For `Nc1ncnc2c1ncn2[C@@H]1O[C@H](CO)[C@@H](O)[C@@H]1O`, which fluorescence ratio is on record?
**A.** Its fluorescence ratio is 1 (inactive).

test system: Hepatitis C virus NS3 helicase; experiment: HCV NS3 helicase inhibitors, primary screen, biochemical, fluorescence polarization, NIH Clinical Collection (AID 743270); conditions: NS3 helicase binding to Cy5-dT15 DNA, hits give high values, concentration not given here

**Q.** With `CNCCC(Oc1ccc(C(F)(F)F)cc1)c1ccccc1` (configuration not stated) as the compound, how does the inhibition read?
**A.** The inhibition was -2.27% (inactive).

**Q.** With `COc1ccc(/C=C/C(=O)Nc2ccccc2C(=O)O)cc1OC` as the compound, how does the inhibition read?
**A.** Its inhibition is 0.4% (inactive).

**Q.** With `COC(=O)[C@H](c1ccccc1Cl)N1CCc2sccc2C1` as the compound, how does the inhibition read?
**A.** Its inhibition is -9.55% (inactive).

**Q.** For `CC(C)NCC(O)COc1cccc2ccccc12` (configuration not stated), which inhibition is on record?
**A.** The inhibition was -8.64% (inactive).

**Q.** With `O=[N+]([O-])c1cccc2cn[nH]c12` as the compound, how does the inhibition read?
**A.** Its inhibition is 1.53% (inactive).

**Q.** With `CS(=O)(=O)c1ccc(C2=C(c3ccccc3)C(=O)OC2)cc1` as the compound, how does the inhibition read?
**A.** Its inhibition is 3.56% (inactive).

**Q.** Which inhibition does the source give for `Cc1occc(=O)c1O` here?
**A.** Its inhibition is -7.21% (inactive).

**Q.** With `CN(C)c1nc(N(C)C)nc(N(C)C)n1` as the compound, how does the inhibition read?
**A.** Its inhibition is -2.27% (inactive).

**Q.** For `COc1ccc(-c2cc(=O)c3c(OC)c(OC)c(OC)c(OC)c3o2)cc1OC`, which inhibition is on record?
**A.** Its inhibition is -1.19% (inactive).

**Q.** Which inhibition does the source give for `C[N+]1(C)CCCC(OC(=O)C(O)(c2ccccc2)c2ccccc2)C1` (configuration not stated) here?
**A.** Its inhibition is -3.18% (inactive).

**Q.** Which inhibition does the source give for `CC1=C(/C=C/C(C)=C/C=C/C(C)=C\C(=O)O)C(C)(C)CCC1` here?
**A.** Its inhibition is 0.45% (inactive).

**Q.** With `CCc1ccc(CCOc2ccc(CC3SC(=O)NC3=O)cc2)nc1` (configuration not stated) as the compound, how does the inhibition read?
**A.** Its inhibition is 0.4% (inactive).

**Q.** Which inhibition does the source give for `CC(C(=O)O)c1ccc(-c2ccccc2)c(F)c1` (configuration not stated) here?
**A.** The inhibition was -2.77% (inactive) and -3.18% (inactive).

**Q.** Which inhibition does the source give for `CC[C@H]1OC(=O)[C@H](C)[C@@H](O[C@H]2C[C@@](C)(OC)[C@@H](O)[C@H](C)O2)[C@H](C)[C@@H](O[C@@H]2O[C@H](C)C[C@H](N(C)C)[C@H]2O)[C@](C)(OC)C[C@@H](C)C(=O)[C@H](C)[C@@H](O)[C@]1(C)O` here?
**A.** The inhibition was -0.4% (inactive).

**Q.** For `C[C@H]1COc2c(N3CCN(C)CC3)c(F)cc3c(=O)c(C(=O)O)cn1c23`, which inhibition is on record?
**A.** Its inhibition is -3.56% (inactive).

**Q.** Which inhibition does the source give for `CC(C)NCC(O)COc1ccc(CC(N)=O)cc1` (configuration not stated) here?
**A.** Its inhibition is -0.45% (inactive).

**Q.** Which inhibition does the source give for `Cc1cccc(C)c1NC(=O)C1CCCCN1C` (configuration not stated) here?
**A.** Its inhibition is -2.84% (inactive).

**Q.** Which inhibition does the source give for `CCCCC(=O)N(Cc1ccc(-c2ccccc2-c2nn[nH]n2)cc1)[C@H](C(=O)O)C(C)C` here?
**A.** Its inhibition is 4.36% (inactive).

**Q.** With `Nc1ncnc2c1ncn2[C@@H]1O[C@H](CO)[C@@H](O)[C@@H]1O` as the compound, how does the inhibition read?
**A.** The inhibition was -4.09% (inactive).

target: Single-stranded DNA-binding protein (Escherichia coli (strain K12)) (UniProt P0AGE0); experiment: E. coli SSB displacement from DNA, counter-screen for HCV NS3 helicase inhibitor project, biochemical, fluorescence polarization, NIH Clinical Collection (AID 743271; in the data active = inhibition above about 28%); conditions: hits give high values, concentration not given here

**Q.** With `CNCCC(Oc1ccc(C(F)(F)F)cc1)c1ccccc1` (configuration not stated) as the compound, how does the inhibition read?
**A.** Its inhibition is -2.76% (inactive).

**Q.** For `COc1ccc(/C=C/C(=O)Nc2ccccc2C(=O)O)cc1OC`, which inhibition is on record?
**A.** The inhibition was -1.64% (inactive).

**Q.** Which inhibition does the source give for `COC(=O)[C@H](c1ccccc1Cl)N1CCc2sccc2C1` here?
**A.** Its inhibition is 3.34% (inactive).

**Q.** Which inhibition does the source give for `CC(C)NCC(O)COc1cccc2ccccc12` (configuration not stated) here?
**A.** Its inhibition is 2.57% (inactive).

**Q.** Which inhibition does the source give for `O=[N+]([O-])c1cccc2cn[nH]c12` here?
**A.** The inhibition was -2.76% (inactive).

**Q.** With `CS(=O)(=O)c1ccc(C2=C(c3ccccc3)C(=O)OC2)cc1` as the compound, how does the inhibition read?
**A.** The inhibition was 1.44% (inactive).

**Q.** Which inhibition does the source give for `Cc1occc(=O)c1O` here?
**A.** The inhibition was -2.76% (inactive).

**Q.** With `CN(C)c1nc(N(C)C)nc(N(C)C)n1` as the compound, how does the inhibition read?
**A.** The inhibition was 1.81% (inactive).

**Q.** For `COc1ccc(-c2cc(=O)c3c(OC)c(OC)c(OC)c(OC)c3o2)cc1OC`, which inhibition is on record?
**A.** Its inhibition is -2.41% (inactive).

**Q.** With `C[N+]1(C)CCCC(OC(=O)C(O)(c2ccccc2)c2ccccc2)C1` (configuration not stated) as the compound, how does the inhibition read?
**A.** Its inhibition is -3.53% (inactive).

**Q.** With `CC1=C(/C=C/C(C)=C/C=C/C(C)=C\C(=O)O)C(C)(C)CCC1` as the compound, how does the inhibition read?
**A.** Its inhibition is -1.24% (inactive).

**Q.** With `CCc1ccc(CCOc2ccc(CC3SC(=O)NC3=O)cc2)nc1` (configuration not stated) as the compound, how does the inhibition read?
**A.** Its inhibition is 3.75% (inactive).

**Q.** Which inhibition does the source give for `CC(C(=O)O)c1ccc(-c2ccccc2)c(F)c1` (configuration not stated) here?
**A.** Its inhibition is 6.83% (inactive) and 0.29% (inactive).

**Q.** With `CC[C@H]1OC(=O)[C@H](C)[C@@H](O[C@H]2C[C@@](C)(OC)[C@@H](O)[C@H](C)O2)[C@H](C)[C@@H](O[C@@H]2O[C@H](C)C[C@H](N(C)C)[C@H]2O)[C@](C)(OC)C[C@@H](C)C(=O)[C@H](C)[C@@H](O)[C@]1(C)O` as the compound, how does the inhibition read?
**A.** Its inhibition is -3.18% (inactive).

**Q.** With `C[C@H]1COc2c(N3CCN(C)CC3)c(F)cc3c(=O)c(C(=O)O)cn1c23` as the compound, how does the inhibition read?
**A.** The inhibition was -3.95% (inactive).

**Q.** For `CC(C)NCC(O)COc1ccc(CC(N)=O)cc1` (configuration not stated), which inhibition is on record?
**A.** The inhibition was 0.29% (inactive).

**Q.** With `Cc1cccc(C)c1NC(=O)C1CCCCN1C` (configuration not stated) as the compound, how does the inhibition read?
**A.** The inhibition was 1.97% (inactive).

**Q.** For `CCCCC(=O)N(Cc1ccc(-c2ccccc2-c2nn[nH]n2)cc1)[C@H](C(=O)O)C(C)C`, which inhibition is on record?
**A.** Its inhibition is 4.52% (inactive).

**Q.** For `Nc1ncnc2c1ncn2[C@@H]1O[C@H](CO)[C@@H](O)[C@@H]1O`, which inhibition is on record?
**A.** Its inhibition is -1.24% (inactive).
